The results in this text go back to PubChem BioAssay (Tox21).

Structures are written as SMILES. Inconclusive results are not listed. Calls of active or inactive are those of the source. Unless noted, calls come from the whole dose curve; as a rule, active = well fitted curve in the direction sought with a large enough effect in the repeat runs; inconclusive = weak or mixed curves; inactive = no such curve, though single readings can be large; an effect the other way counts as inactive or inconclusive.

The nature of assay [1]: qHTS assay to identify aromatase inhibitors - cell viability counter screen (AID 743084;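 note: cells stimulated with testosterone during compound exposure; nearly all actives have a fitted effect of over 55% in size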; note: potency is the fitted concentration of half-maximal effect). (Quantitative high-throughput screening tests each substance at several concentrations.)
Assay [2] has as its target Aryl hydrocarbon receptor (Homo sapiens) (UniProt P35869). The assay can be described thus: qHTS assay to identify small molecule that activate the aryl hydrocarbon receptor (AhR) signaling pathway (AID 743085).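 For activation: HG2L7.5c1 human HepG2 liver cells with stably integrated DRE-driven firefly reporter; series mostly up to about 70 µM.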 Note: nearly all actives have a fitted effect of over 15% in size. Note: potency is the fitted concentration of half-maximal effect. In a few lines:
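Cell line HG2L7.5c1 (human hepatoma, 20× DRE-luc). Plated, 5 h 37C, compound/DMSO added, 24 h 37C. CellTiter-Fluor 30 min 37C → fluorescence; then ONE-Glo 30 min RT → luminescence.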

Assay [3] is described as follows: qHTS assay to identify small molecule that activate the aryl hydrocarbon receptor (AhR) signaling pathway - cell viability counter screen (AID 743086). Note: nearly all actives have a fitted effect of over 45% in size. Note: potency is the fitted concentration of half-maximal effect. In a few lines: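 Cytotoxicity counter screen: CellTiter-Fluor signal (30 min, 37 C) in 4000 HepG2 cells/well carrying the DRE-luciferase reporter, following 24 h compound exposure at 37 C.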
For assay [4], the target named is Peroxisome proliferator-activated receptor gamma (Homo sapiens) (UniProt P37231). The assay can be described thus: qHTS assay to identify small molecule agonists of the peroxisome proliferator-activated receptor gamma (PPARg) signaling pathway (AID 743094; active = well fitted activation curve with a large enough effect in the signal ratio in the repeat runs, not every such curve was filed as active; the % refers to the signal ratio). An outline of the steps: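 Agonism was assessed in a beta-lactamase reporter system, HEK293H cells with a stably integrated UAS-bla construct under PPARg control; the 17 h treatment at 37C preceded a 1 h room-temperature FRET substrate read.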
Peroxisome proliferator-activated receptor gamma (Homo sapiens), sequence (P37231 whole entry, looked up): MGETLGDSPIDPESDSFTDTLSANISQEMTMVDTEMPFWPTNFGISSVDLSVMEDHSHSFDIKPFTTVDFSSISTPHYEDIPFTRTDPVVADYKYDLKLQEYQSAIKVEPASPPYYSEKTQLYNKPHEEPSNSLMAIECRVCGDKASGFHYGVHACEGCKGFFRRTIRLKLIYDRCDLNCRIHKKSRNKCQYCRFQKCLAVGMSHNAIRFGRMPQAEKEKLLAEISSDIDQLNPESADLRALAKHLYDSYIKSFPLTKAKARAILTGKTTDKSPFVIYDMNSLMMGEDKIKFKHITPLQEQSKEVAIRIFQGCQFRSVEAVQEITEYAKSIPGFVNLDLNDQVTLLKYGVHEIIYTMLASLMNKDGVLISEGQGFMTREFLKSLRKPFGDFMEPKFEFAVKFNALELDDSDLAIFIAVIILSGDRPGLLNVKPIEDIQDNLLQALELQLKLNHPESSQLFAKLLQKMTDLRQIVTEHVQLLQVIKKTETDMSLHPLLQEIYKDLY

Aryl hydrocarbon receptor (Homo sapiens), sequence (P35869 whole entry, looked up): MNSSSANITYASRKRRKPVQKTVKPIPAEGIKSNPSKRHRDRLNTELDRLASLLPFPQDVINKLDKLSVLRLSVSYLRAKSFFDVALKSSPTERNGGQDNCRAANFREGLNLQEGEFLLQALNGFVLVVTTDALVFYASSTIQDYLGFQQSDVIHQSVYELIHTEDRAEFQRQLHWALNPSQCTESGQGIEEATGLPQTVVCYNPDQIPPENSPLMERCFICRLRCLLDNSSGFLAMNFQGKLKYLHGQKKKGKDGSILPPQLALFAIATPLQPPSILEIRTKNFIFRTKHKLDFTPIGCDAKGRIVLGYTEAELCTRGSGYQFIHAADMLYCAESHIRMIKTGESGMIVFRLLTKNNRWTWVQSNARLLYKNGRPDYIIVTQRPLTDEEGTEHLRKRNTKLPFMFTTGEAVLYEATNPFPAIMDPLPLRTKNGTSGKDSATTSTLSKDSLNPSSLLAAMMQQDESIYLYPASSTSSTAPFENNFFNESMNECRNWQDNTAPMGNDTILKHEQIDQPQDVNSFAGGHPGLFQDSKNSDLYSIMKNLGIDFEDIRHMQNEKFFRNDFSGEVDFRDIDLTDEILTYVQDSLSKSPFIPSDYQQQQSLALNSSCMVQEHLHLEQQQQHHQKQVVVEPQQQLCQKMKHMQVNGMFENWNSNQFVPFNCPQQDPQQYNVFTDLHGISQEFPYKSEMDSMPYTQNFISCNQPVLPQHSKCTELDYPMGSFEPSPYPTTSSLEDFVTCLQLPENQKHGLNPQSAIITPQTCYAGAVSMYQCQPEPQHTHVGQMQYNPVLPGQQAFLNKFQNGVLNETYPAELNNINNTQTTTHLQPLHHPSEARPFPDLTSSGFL

As for `NS(=O)(=O)c1cc(Cl)c(Cl)c(S(N)(=O)=O)c1`, the Potency entry in assay [1], in assay [2] and in assay [3] was “inactive” each time.
Regarding `CC/C=C\C/C=C\C/C=C\C/C=C\C/C=C\CCCC(=O)O`, the Potency entry in assay [1], in assay [2] and in assay [3] was “inactive” throughout.
Consider `C/C=C/C1=C(C(=O)O)N2C(=O)[C@@H](NC(=O)[C@H](N)c3ccc(O)cc3)[C@H]2SC1`, for which the Potency entry in assay [1], in assay [2] and in assay [3] was “inactive” in each case.
As for `CNCCC=C1c2ccccc2CCc2ccccc21`, the Potency entry in assay [1] and in assay [2] was “inactive” in each case.
On to `O=C1[O][Bi][O]c2ccccc21`, for which the Potency entry in assay [1] is “inactive”.
Regarding `CCCCC/C=C\C=C\C(=O)OCC`, the Potency in assay [1] is 56.8 µM (active).
Regarding `CC(C)=CCC/C(C)=C/CC/C(C)=C/CC/C(C)=C/CC1=C(C)C(=O)c2ccccc2C1=O`, the Potency result in assay [1], in assay [3] and in assay [4] was “inactive” in each case. Besides, in assay [2], the Potency was 10.6 µM (active).
Take `CCC1OC(=O)C[C@@H](O)[C@H](C)[C@@H](O[C@@H]2O[C@H](C)C[C@H](N(C)C)[C@H]2O)[C@@H](CC=O)C[C@@H](C)C(=O)/C=C/[C@]2(C)OC2C1C` (some centres undefined): the Potency in assay [1] and in assay [3] was 21.1 µM (active) each time. For the same compound, the Potency result in assay [2] is “inactive”.
For the compound `CCCOC(=O)c1ccccc1O`, the Potency result in assay [1], in assay [2] and in assay [3] was “inactive” throughout.
For `CCN(CC)CC#CCOC(=O)C(O)(c1ccccc1)C1CCCCC1` (centres undefined), the Potency in assay [1] was 11.9 µM (active). For the same compound, in assay [2], the Potency result is “inactive”.
For the compound `COc1cccc2c1[C@@H]1CN(CCCCn3c(=O)[nH]c4c(sc5ncc(-c6ccccc6)nc54)c3=O)C[C@@H]1CO2`, the Potency in assay [1] was 26.6 µM (active).
As for `CON=C1C[C@]2(C[C@@H]3C[C@@H](C/C=C(\C)C[C@@H](C)/C=C/C=C4\CO[C@@H]5[C@H](O)C(C)=C[C@@H](C(=O)O3)[C@]45O)O2)O[C@H](/C(C)=C/C(C)C)[C@H]1C`, the Potency entry in assay [1], in assay [2] and in assay [3] was “inactive” throughout.
